The record followed here is publication PMC12136788.

Sequences and labels used below:
B1: chr17:48622902:48623135:-|CDS|ENSG00000170689|control|control|control (ssRNA)
RNA: GGGAGUUCUACAGUCCGACGAUCUACCAGACGCUGGAGCUAGAGAAGGAGUUUCUGUUCAAUAUGUACCUCACCAGGGACCGUAGGCACGAAGUGGCCAGACUCCUCAAUCUGAGUGAGAGACAAGUCAAAAUCUGGUUUCAGCAACAGAGGAUUGAGCAUCA
B2: chr13:99866285:99866388:+|CDS|ENSG00000125246|unk|FALSE|unique (ssRNA)
RNA: GGGAGUUCUACAGUCCGACGAUCUAUUCUCUACGCCCGGCAAAAGAUUGUUGUCAUAGCGAAAGCCUUUGGUCUCCAAGCCAUAGAUCUGGUGUACAUUGACUUUCGAGAUGGAGCUGGGCUGCUUAGACAGUCACGAGAAGGCAACAGAGGAUUGAGCAUCA
B3: ENSG00000198589:be:win_1301|CDS|ENSG00000198589|bound_else_gene|NA|bound_elsewhere_windowed (ssRNA)
RNA: GGGAGUUCUACAGUCCGACGAUCCAUCUCCUAAGGACAACCCUUCAAUUUUUGUUCAUUCACCACAUGCACUCAUGCUCCAGGAUGUAAAGGCAGUUUUAACACAUUCCAUCCAAAGUGCAAUGCAUUCAAUUGGAGGAGUACCAACAGAGGAUUGAGCAUCA
B4: chr15:59095394:59095499:+|3pUTR|ENSG00000157450|unk|FALSE|unique (ssRNA)
RNA: GGGAGUUCUACAGUCCGACGAUCUAAAUACCAUCCUUAAUACUGGGAACAGAAUACAACCCAUAUAAAUCAGAUGCAGGUGGUAGUCACAUCACCAGAGUGAUCAGUAUAAAUUUUCUUGGUGUAUCCUUUUCCUUUCAACACCAACAGAGGAUUGAGCAUCA
B5: chrX:115010634:115010735:-|CDS|ENSG00000123496|msi1|FALSE|unique (ssRNA)
RNA: GGGAGUUCUACAGUCCGACGAUCUGGAUCAUCAGAGAACAAGCCUAUCAGAUCCAGUUAUUUCACUUUUCAGCUUCAAAAUAUAGGUGAUGUAAACCAACAAACAACUUCAAAUUCAUUGUUUCUAGUUUAGGCCAUUUACAACAACAGAGGAUUGAGCAUCA
B6: chr1:193029531:193029688:-|CDS|ENSG00000116750|unk|total|mutant (ssRNA)
RNA: GGGAGUUCUACAGUCCGACGAUCUUGAUAUCUUCACUUUUAUAUUUUACCGGUAAUUAAUAAUGCUUGUGCUACUCAAGCCACCGUGAGUGUGUUACUGAACUGUACCCACCAGGAUGUCCAUUCCGGCGAGACAUUAUCAGACAACAGAGGAUUGAGCAUCA
B7: chr1:193029531:193029688:-|CDS|ENSG00000116750|unk|FALSE|unique (ssRNA)
RNA: B6 RNA with C49U, C50A, C83U, C84A, C125U, C126A
B8: chr7:30424526:30425710:-|three_prime_utr|ENSG00000106100|control|control|control (ssRNA)
RNA: GGGAGUUCUACAGUCCGACGAUCAAACUCCCUAAGUACCCGCUACAAUUCUGCAGAAAAAGAAUGUGUCUUGCGAGCUGUUGUAGUUACAGUAAAUACACUGUGAAGAGACUUUAUUGCCUAUUAUAAUUAUUUUUAUCUGAACAACAGAGGAUUGAGCAUCA
B9: chr9:137457406:137457901:-|CDS|ENSG00000165802|control|control|control (ssRNA)
RNA: GGGAGUUCUACAGUCCGACGAUCCGCCUGUCCCUCGUCUCCAACGGCUGCUACGAGGGCAGCCUCUCAGAGGAGCCCAGCAUUAGGAAGCCCGCAGGCGAGGGCCCUCAGCCUCGAGUGUACACCAUCUCUGGGGAGCCUGCCCAACAGAGGAUUGAGCAUCA
B10: chr14:44928120:44928223:-|3pUTR|ENSG00000179454|unk|total|mutant (ssRNA)
RNA: GGGAGUUCUACAGUCCGACGAUCCCGUACAGCAGGCCUCCCAGUGCUGAUGUAAAUAUUUGAGCAGUGUUCCGUACCAUUCUCCGUGCAUAUUAAUUUUUUUAUAUAUCCUUAUAAUUUCCGUUUUUUAAGAUCUUUGCUUUUCAACAGAGGAUUGAGCAUCA
B11: chr6:89631235:89631336:+|3pUTR|ENSG00000135299|msi1|FALSE|unique (ssRNA)
RNA: GGGAGUUCUACAGUCCGACGAUCUGAAGUUUGAAAGCUCAGAUUAAGCAAGCCAUGCCAAGAAACUGGACGAUGUGUAAGCCUAGACUCUAAAAUUCAAGAUGUGUGAAAUAAUAUAAGUCAAAAGCAAGAAAAACGUAAUCCCAACAGAGGAUUGAGCAUCA
B12: chr14:44928120:44928223:-|3pUTR|ENSG00000179454|unk|FALSE|unique (ssRNA)
RNA: B10 RNA with C24U, C25A, C71U, C72A, C83U, C84A, C120U, C121A
B13: ENSG00000070961:be:win_4451|3pUTR|ENSG00000070961|bound_else_gene|NA|bound_elsewhere_windowed (ssRNA)
RNA: GGGAGUUCUACAGUCCGACGAUCGUUUUGAAGCAACUGUUUAAUUUUUAAAAUUUUUGAAAACUUGCUAAUAACCUUUUGUUCAGAAUUUAGUAGAUUGUUUAAUGCAGGACAUCAACUACAUAAUGAAAGAUGCUUGAAAUGCAACAGAGGAUUGAGCAUCA
B14: chr2:224511460:224511569:-|CDS|ENSG00000036257|unk|total|mutant (ssRNA)
RNA: GGGAGUUCUACAGUCCGACGAUCGAAAGCCAGAAAUUUUCCGCAGAAAACCGUGCUUCAGUAUAUAUAAAGAAAGCCGAAGCCCGAAUUAAUGAAGAAACCGAACGAGUGAUGCACUGCCUUGACAAAUCAACGGAAGAACCACAACAGAGGAUUGAGCAUCA
B15: chr7:127374855:127374969:-|CDS|ENSG00000048405|unk|FALSE|unique (ssRNA)
RNA: GGGAGUUCUACAGUCCGACGAUCCCUAGAAGCCAUAUAUCCAAGUGUGGACAAACGAGAAUAUAUUAUUAAGCUAGAACCCAUAGAAACUAAUCAAAAUGCAGUAUUUCAAUAUAUUUCGAGGACUGAUAAUCCUAUUGAAGUCAACAGAGGAUUGAGCAUCA
B16: chr7:127374855:127374969:-|CDS|ENSG00000048405|unk|total|mutant (ssRNA)
RNA: B15 RNA with U26C, A27C, U74C, A75C, U83C, A84C
B17: ENSG00000039319:stop:overlap|stop_codon|ENSG00000039319|stop_codon|NA|stop_codon (ssRNA)
RNA: GGGAGUUCUACAGUCCGACGAUCCCAACUCUAGUUUACCAUUAGAAAUAGAAUUAGUGUUUUUCAUUAUAGAACAUCUUUUUUAGUGAAAGAAUGUGCCAUAUUACAUAUUGCAACCUAAUUUGUUAAAACUAACUCCAGCACCAACAGAGGAUUGAGCAUCA
B18: chr2:224511460:224511569:-|CDS|ENSG00000036257|unk|FALSE|bound_elsewhere (ssRNA)
RNA: B14 RNA with C40U, C41A, C50U, C51A, C76U, C77A, C83U, C84A, C100U, C101A
B19: chr10:62095068:62095169:+|3pUTR|ENSG00000150347|msi1|FALSE|unique (ssRNA)
RNA: GGGAGUUCUACAGUCCGACGAUCCCAUUUGCUUCAAUUAAUUAUUUACCUUCCUGUGGAAUAAUAUAUAUAUAUAUAUUUAAUAGAACCAUAGAUAGACUAGUAGAAUUUAGAUUAUAAAUGUGUGAGUGCAGAUUAUCCUGCCAACAGAGGAUUGAGCAUCA
B20: chr9:21239001:21239365:-|three_prime_utr|ENSG00000228083|control|control|control (ssRNA)
RNA: GGGAGUUCUACAGUCCGACGAUCCAAAAUUUUCAAAUGUUUUCAGGAGUGUAAAGAAGCAUCAUGUAUACCUGUGCAGGCACUAGUCCUUUACAGAUGACCAUGCUGAUGUCUCCUUUCAUCUAUUUAUUUAAAUAUUUAUUUCAACAGAGGAUUGAGCAUCA
B21: chr10:62095068:62095169:+|3pUTR|ENSG00000150347|msi1|total|mutant (ssRNA)
RNA: GGGAGUUCUACAGUCCGACGAUCCCAUUUGCUUCAAUUAAUUAUUUACCUUCCUGUGGAAUAAUAUAUAUAUAUAUAUUUAACCGAACCACCGACCGACCCGCCGAAUUCCGAUUAUAAAUGUGUGAGUGCAGAUUAUCCUGCCAACAGAGGAUUGAGCAUCA
B22: ENSG00000070961:be:win_601|CDS|ENSG00000070961|bound_else_gene|NA|bound_elsewhere_windowed (ssRNA)
RNA: GGGAGUUCUACAGUCCGACGAUCCAGGUCAUUCAGAUACCUGUAGCUGACAUUACUGUUGGAGAUAUUGCUCAAGUGAAAUAUGGUGAUCUUCUUCCAGCUGACGGCAUACUUAUUCAAGGCAACGAUCUUAAAAUUGAUGAACAACAGAGGAUUGAGCAUCA

Positions count from the first letter of the chain named. The full ranking holds about 5,800 sequences; the median of “enrichment r” is about 0.54, and the highest 2% start at about 16. This excerpt belongs to a sample that is enriched for the highest values.

MSI1 full-length, sequence (Q61474 whole entry): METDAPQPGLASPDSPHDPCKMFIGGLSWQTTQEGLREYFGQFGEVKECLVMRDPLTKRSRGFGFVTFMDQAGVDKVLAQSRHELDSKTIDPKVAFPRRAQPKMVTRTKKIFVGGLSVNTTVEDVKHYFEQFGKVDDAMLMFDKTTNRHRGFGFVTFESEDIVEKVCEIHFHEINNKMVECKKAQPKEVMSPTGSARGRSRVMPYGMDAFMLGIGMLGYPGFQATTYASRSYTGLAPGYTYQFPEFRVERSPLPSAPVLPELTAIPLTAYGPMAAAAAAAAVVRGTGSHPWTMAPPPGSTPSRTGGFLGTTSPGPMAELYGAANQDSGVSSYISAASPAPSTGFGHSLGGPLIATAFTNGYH

The experiment addresses MSI1 full-length (mouse, UniProt Q61474 1-362). The experiment in a line: nsRBNS (natural sequence RNA bind-n-seq); RBNS binding buffer (assumed for nsRBNS): 25 mM Tris pH 7.5, 150 mM KCl, 3 mM MgCl2, 0.01% Triton X-100, 500 ug/ml BSA, 20 U/ml SUPERase-In, 4 C; UNK is unkempt and MSI1 is Musashi-1; names of the RNAs are library labels; protein concentration not given here; high values mean tight binding.
On to B1, for which the binding signal worked out at 0.411 enrichment R.
On to B2, for which the binding signal came to 0.39 enrichment R.
Take B3: the binding signal came out at 0.284 enrichment R.
Then B4, with 0.744 enrichment R; and B5, with 1.74 enrichment R; and B6, with 1.15 enrichment R.
Under B7 stands 30 enrichment R; under B8, 3.46 enrichment R.
The molecule B9 returned a binding signal of 0.4 enrichment R.
Under B10 stands 8.16 enrichment R; under B11, 0.258 enrichment R; under B12, 35.6 enrichment R.
Molecule B13 yielded a binding signal of 0.619 enrichment R.
In turn, B14 gave a binding signal of 0.432 enrichment R.
For B15, the binding signal was found to be 28.2 enrichment R.
Then B16, with 0.508 enrichment R; and B17, with 0.848 enrichment R; and B18, with 36.5 enrichment R.
Then B19, with 21.1 enrichment R; and B20, with 0.493 enrichment R.
Under B21 stands 9.42 enrichment R.
Molecule B22 had a binding signal of 0.234 enrichment R.
